The text below walks through data of PubChem BioAssay (NCI).

This is part of a sample that, as a whole, favours compounds with a hit. Of some 83,000 tested, about 20% had one in any assay.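 Each cell line was grown in a 96-well plate and treated with one concentration of compound for 48 hours. Values below 10 were considered active.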 Calls of active or inactive are those of the source.

In this assay the test system is HT29 colon. The experiment in a line: NCI-60 one-dose screen, 48 h (100 = growth as untreated, 0 = no growth, -100 = all killed). The following applies: 10 µM unless noted. As for the experimental part: Growth inhibition of the HT29 human tumor cell line is measured as a screen for anti-cancer activity. Cells are grown in 96 well plates and exposed to the test compound for 48 hours. Compounds are tested at a single concentration, which is 10^-5 M for most compounds. The reported endpoint is percent growth (GI% or GIPRCNT), where numbers from 0 - 100% represent growth inhibition, and numbers from -100% - 0 represent cell death. For example, a value of 40 represents 60% growth inhibition. A value of 0 means no net growth occurred over the course of the experiment. A value of -40 indicates 40% of cells at the beginning of the experiment died by the end of the experiment. A value of -100 means all cells are dead at the end of the experiment.
NCI-60 Human Tumor Cell Lines Screen was performed using the standard one-dose NCI protocol, which is described in more detail at https://dtp.cancer.gov/discovery_development/nci-60/default.htm.
Compounds with GIPRCNT values below 10 were considered active. Activity score was based on GIPRCNT using the following formula: […]
Score is 0 for GIPRCNT values of 100 or above, 50 for GIPRCNT values of 0, and 100 for GIPRCNT values of -100.
`FC1(F)CCN(Cc2c[nH]c3cc(Cl)ccc23)C[C@H]1CCc1ccccc1`: the growth was 26.6% (inactive).
In the case of `CC(=O)N(C)c1ccc(Nc2cc(C)[nH]c3ccc4ncnc4c23)cc1` it was 48% (inactive); in that of `O=C(CSc1ccc(Cl)cc1)Nc1ccc(-c2nc3ccccc3s2)c(Cl)c1`, 57% (inactive); in that of `Nc1ccc(C(OC(=O)c2cc3ccccc3c(Cc3c(O)c(C(=O)OC(c4ccc(N)cc4)(c4ccc(N)cc4)c4ccc(N)cc4)cc4ccccc34)c2O)(c2ccc(N)cc2)c2ccc(N)cc2)cc1`, 8.68% (active).
Turning to `CC1=C(C(=O)Nc2ccc(F)cc2)C(c2ccc(C)cc2)C2=C(CC(C)(C)CC2=O)N1` (stereo not given), the growth was 100% (inactive).
For the molecule `CC(=O)[C@@]1(O)[C@H](C)C[C@H]2[C@@H]3C=C(C)C4=Cc5c(cnn5-c5ccccc5)C[C@]4(C)[C@H]3[C@@H](O)C[C@@]21C`, the growth is -76.9% (active).
Consider `COc1cccc(CC(C)=C(c2ccc(OCCCN(C)C)cc2)c2ccc(OCCCN(C)C)cc2)c1`, for which the growth is -81.5% (active).
For the molecule `COc1ccc([C@@H]2[C@@H](Oc3ccccc3)C(=O)N2c2cc(OC)c(OC)c(OC)c2)cc1F`, the growth was -6.94% (active).
Consider `COc1cc(C2CC(c3ccc(Nc4ccnc5cc(Cl)ccc45)cc3)=NN2c2ccccc2)cc(OC)c1OC` (stereo not given), for which the growth was 44.2% (inactive).
`O=C(Nc1ccc(Cl)c(C(F)(F)F)c1)c1ccc(Nc2ccc(Cl)nn2)cc1`: the growth is 61.7% (inactive).
For `C/C(=N\NC(=S)N1CCCCC1)c1ccccn1`, the growth was 8.66% (active).
Consider `CCOC(CN1CCN(CC(C)C(=O)c2ccccc2)CC1)c1ccccc1` (stereo not given), for which the growth is 108% (inactive).
Regarding `COCCn1c(Nc2ccc(C(=O)NO)cc2)nc2ccccc21`, the growth was 44.1% (inactive).
With `CN1CCN(Cc2ccc(NC(=O)c3cncc(C#Cc4ncc5cnccn45)c3)cc2C(F)(F)F)CC1`, the growth was 27.4% (inactive).
In the case of `NCCCOc1cc2ccccc2cc1C(=O)NCCCOc1cc2ccccc2cc1C(=O)Nc1ccc(Cl)cc1O`, the growth is -90.7% (active).
`Cc1ccc(-c2cnc3sc4ccc(Cl)cc4n23)cc1`: the growth was 99.8% (inactive).
For `COc1cc(-c2n/c(=C\c3c(O)[nH]c4cc(Cl)ccc34)cc3c2=Nc2ccccc2-3)cc(OC)c1OC`, the growth is 24.3% (inactive).
As to `O=C1/C(=C\c2cccn2Cc2ccc(Cl)cc2)c2ccccc2N1c1c(Cl)cccc1Cl`, the growth is 85.5% (inactive).
`Nc1ccc(N(O)/C=C2\C=CC=CC2=O)cc1N`: the growth is 172% (inactive).
Turning to `Clc1ccc(-c2nc(Br)cn3ccnc23)cc1`, the growth was 87.6% (inactive).
In the case of `COc1cc2c(cc1I)-c1c(cc(OC)c(OC)c1OC)CC[C@@H]2NC(C)=O`, the growth is 4.21% (active).
Regarding `O=C(Nc1cnc(C(F)(F)F)cn1)c1cc(Cl)ccc1O`, the growth was 22.6% (inactive).
Regarding `C#CC[C@@H]1C[C@]2(C)[C@H]3CC[C@@H]4[C@H]5C(C(=C)C)CC[C@]5(C(=O)NCCN(CCN)CCN)CC[C@@]4(C)[C@]3(C)CC[C@H]2C(C)(C)[C@H]1OC(C)=O` (stereo not given in full), the growth was 46.8% (inactive).
For `Cc1cc(C)c([O-])c(CN(C)CCN(C)Cc2cc(C)cc(C)c2[O-])c1.O=C([O-])c1cccc(C(=O)[O-])n1.[Ti+4]`, the growth was -32.8% (active).
Take `O=C1/C(=C\c2cccn2Cc2ccc(F)cc2)c2ccccc2N1c1c(Cl)cccc1Cl`: the growth is 81.5% (inactive).
As for `COc1ccc(/C=C2\Cc3c(Br)cccc3C2=O)c(OC)c1`, the growth is 64.4% (inactive).
In the case of `COc1ccc(C2C3CCc4ccccc4C3=NN2C(=O)c2cc(OC)c(OC)c(OC)c2)cc1O` (stereo not given) it was 104% (inactive).
Take `NC(N)=N/N=C/c1ccccc1`: the growth is 99.8% (inactive).
In the case of `COc1cc(Cn2c(-c3ccccc3)cc3c2-c2oncc2CC3)cc(OC)c1OC`, the growth is 4.59% (active).
The same measure for `Cc1cc(N=Nc2ccc(-c3ccc(N=Nc4ccc(O)c(C(=O)O)c4)cc3)cc2)c(N)c(N=Nc2ccc(C(=O)O)cc2)c1N`: 76.6% (inactive); for `CC(=O)[C@H]1CC[C@H]2[C@@H]3CC[C@H]4CC=CC[C@]4(C)[C@H]3CC[C@]12C`: 79.4% (inactive); for `C/C(=N\OC(=O)Nc1cccc(Cl)c1)c1ccccc1`: 94.4% (inactive).
As for `Oc1c(-c2cc(C(F)(F)F)[nH]n2)cc(Cl)c(OCc2ccc(Cl)cc2)c1-c1ccc(Cl)c(C(F)(F)F)c1`, the growth is 6.96% (active).
The same measure for `CCC1CCc2nc3sc(C(=O)Nc4cccc(F)c4)c(N)c3cc2C1` (stereo not given): 33.5% (inactive); for `Cn1c(=O)c2[nH]c(Cc3ccc4c(c3)OCO4)nc2n(C)c1=O`: 120% (inactive).
For `Nc1n[nH]c2ccc([C@@H]3Nc4c(F)cc5[nH]ncc5c4[C@H]4C5CCC(C5)[C@@H]34)cc12` (stereo not given in full), the growth was 11.7% (inactive).
In the case of `Cc1ccc(-c2nc3ccccc3c(=O)n2/N=C/c2cccc3ccccc23)cc1` it was 102% (inactive); in that of `O=c1cc(N2CCOCC2)oc2c(-c3ccc4c(c3)OCCO4)csc12`, 10.8% (inactive); in that of `O=C(Nc1ccc(Oc2ccc(NC(=O)Nc3ccccc3Cl)cc2)cc1)Nc1ccccc1Cl`, 45.9% (inactive).
In the case of `CC(=O)c1nn(-c2ccccc2)/c(=N\N=C\c2coc3ccc(F)cc3c2=O)s1`, the growth was 108% (inactive).
